# Data reported in PubChem BioAssay (NCATS).
# Records with an inconclusive call do not appear. Where a call stands in place of a potency, no number is given. The source made the active and inactive calls. Unless noted, calls follow the shape of the dose curve; as a rule, active = well fitted curve in either direction with a large enough effect (not every such curve was filed as active); inconclusive = small, poorly fitted or top-dose-only effect, or another doubt; inactive = flat fitted curve, though single readings scatter.
# Experiments:
# [1] = biological target: Mitogen-activated protein kinase 10 (Mus musculus) (UniProt Q61831); experiment: JNK3 AlphaScreen Assay (AID 530);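 also: kinase came from lysate of stimulated human HepG2 cells; signal reports phosphorylation of biotinylated GST-cJun 1-79 at Ser73 with 10 µM ATP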
# In short: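 Compound titrations were preincubated 15 minutes at room temperature with substrate, antibody and pre-activated JNK3-containing HepG2 lysate. Reactions were started with 10 uM ATP and stopped with EDTA-containing bead buffer for AlphaScreen detection.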
# [2] = biological target: 3',5'-cyclic-AMP phosphodiesterase 4B (Homo sapiens) (UniProt Q07343); experiment: qHTS Assay for Inhibitors of PDE-IV (AID 607; active = well fitted activation curve with a large enough effect in the main read-out, with a control signal flat, not every such curve was filed as active)
# In short: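 The readout is membrane depolarisation from a cAMP-sensing CNG channel, detected with a potential dye at ex 535/em 590. Cells were HEK293-derived (endogenous PDE-IV) at 1000 cells/well, titrated up to 22.9 uM final.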
# [3] = Cell Viability - N2a (AID 540; active = well fitted curve in the direction sought with a large enough effect; an effect the other way counts as inactive or inconclusive; also: nearly all actives have a fitted effect of over 45% in size; also: potency is read from the fitted curve at half-maximal effect); details: N2a mouse neuroblastoma cell viability; activity change, negative = cytotoxicity: at 92.2 µM (top of the series)
# In short: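 Mouse neuroblastoma N2a cells, 1500/well, exposed to compounds 40 h at 37 °C in complete medium. Viability measured as cellular ATP by CellTiter-Glo luminescence; AC50 from Hill fits of concentration-response.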
# [4] = Cell Viability - NIH 3T3 (AID 541; active = well fitted curve in the direction sought with a large enough effect; an effect the other way counts as inactive or inconclusive; also: potency is read from the fitted curve at half-maximal effect; nearly all actives have a fitted effect of over 25% in size); details: NIH 3T3 cell viability, qHTS; activity change, negative = cytotoxicity: at 92.2 µM (top of the series)
# In short: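 Mouse NIH 3T3 fibroblasts, 1000 cells/well, rested 5 hr at 37 °C, then exposed to compound for 40 hr at 37 °C in complete medium. Viability read as intracellular ATP by CellTiter-Glo luminescence; AC50 from Hill-equation fits of concentration-response data.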
# [5] = Cell Viability - H-4-II-E (AID 543; active = well fitted curve in the direction sought with a large enough effect; an effect the other way counts as inactive or inconclusive; also: potency is read from the fitted curve at half-maximal effect; nearly all actives have a fitted effect of over 35% in size)
# In short: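 Rat hepatoma H-4-II-E cells, 1500 per well, treated 40 h at 37 °C in complete medium. Cellular ATP read by CellTiter-Glo luminescence; AC50 from Hill fits of concentration-response.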
# [6] = Cell Viability - SH-SY5Y (AID 544; active = well fitted curve in the direction sought with a large enough effect; an effect the other way counts as inactive or inconclusive; also: nearly all actives have a fitted effect of over 55% in size; also: potency is read from the fitted curve at half-maximal effect); details: SH-SY5Y neuroblastoma cell viability; viability change, negative = cytotoxic: at 92.2 µM (top of the series)
# In short: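 SH-SY5Y human neuroblastoma cells (1500/well) incubated 5 h, then compound-treated 40 h at 37 °C in complete medium. Viability read as intracellular ATP by CellTiter-Glo luminescence after 20 min; AC50 from Hill-equation fits of qHTS concentration-response.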
# [7] = Cell Viability - Renal Proximal Tubule (AID 545; active = well fitted curve in the direction sought with a large enough effect; an effect the other way counts as inactive or inconclusive; also: nearly all actives have a fitted effect of over 40% in size; also: potency is read from the fitted curve at half-maximal effect)
# In short: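 Luminescent ATP signal (CellTiter-Glo) served as the viability read-out after 40 hr compound exposure of freshly isolated rat proximal tubule cells at 37 °C. Concentration-dependent ATP loss was fitted with the Hill equation to give AC50.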
# [8] = Cellular Toxicity (caspase-3) Jurkat (AID 655; active = well fitted curve in the direction sought with a large enough effect; an effect the other way counts as inactive or inconclusive;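 also: cells exposed to compound for 16 h at 37 °C before reading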)
# In short: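 5000 Jurkat cells/well; compound 16 hr, 37 °C; Caspase-Glo 3/7 added, 20 min RT; luminescence read. Norm: DMSO = 0%, tamoxifen 100 uM = 100%. AC50, Hill model.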
# [9] = Cellular Toxicity (caspase-3) HUV-EC-C (AID 656; active = well fitted curve in the direction sought with a large enough effect; an effect the other way counts as inactive or inconclusive)
# In short: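 qHTS; HUV-EC-C, 1000 cells/well; 5 hr settle, 16 hr cmpd, 37°C; Caspase-Glo 3/7, 20 min RT; luminescence. Norm: DMSO = 0%, tamoxifen 100 uM = 100%. Hill-fit AC50.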
# [10] = Cellular Toxicity (caspase-3) SHSY5Y (AID 657; active = well fitted curve in the direction sought with a large enough effect; an effect the other way counts as inactive or inconclusive;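 also: cells exposed to compound for 16 hours at 37 °C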)
# In short: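 qHTS, SH-SY5Y, 1500 cells/well, 5 h pre-incubation 37 °C; compound 16 h 37 °C; Caspase-Glo 3/7 1 h RT; luminescence. Norm.: DMSO = 0, 10 uM staurosporine = 100%. Hill fit → AC50.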
# Chain of 3',5'-cyclic-AMP phosphodiesterase 4B (Homo sapiens) (Q07343 whole entry, looked up): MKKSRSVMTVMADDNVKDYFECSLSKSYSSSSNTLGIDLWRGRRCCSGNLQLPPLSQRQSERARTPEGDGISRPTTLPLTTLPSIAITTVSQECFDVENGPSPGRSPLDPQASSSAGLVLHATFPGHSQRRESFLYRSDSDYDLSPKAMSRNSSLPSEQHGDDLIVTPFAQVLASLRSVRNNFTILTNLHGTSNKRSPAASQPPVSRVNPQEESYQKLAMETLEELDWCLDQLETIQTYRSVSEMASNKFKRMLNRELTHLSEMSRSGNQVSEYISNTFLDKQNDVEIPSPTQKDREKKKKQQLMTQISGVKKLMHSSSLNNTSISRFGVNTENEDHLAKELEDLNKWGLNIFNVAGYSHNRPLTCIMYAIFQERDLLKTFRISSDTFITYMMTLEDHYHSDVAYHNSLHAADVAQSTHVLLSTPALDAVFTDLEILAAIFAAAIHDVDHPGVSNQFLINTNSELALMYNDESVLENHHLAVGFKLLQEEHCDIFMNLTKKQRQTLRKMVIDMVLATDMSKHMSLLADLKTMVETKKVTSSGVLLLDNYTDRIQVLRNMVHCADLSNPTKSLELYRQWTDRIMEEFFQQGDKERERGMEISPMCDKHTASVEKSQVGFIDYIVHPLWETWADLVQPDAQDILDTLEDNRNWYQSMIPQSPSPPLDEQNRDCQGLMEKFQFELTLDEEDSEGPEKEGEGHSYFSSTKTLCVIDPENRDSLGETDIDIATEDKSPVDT
smiles,measurement,setting,value
NC(=O)c1cccc(N)c1,Potency,[1],inactive
same,outcome,[2],inactive
OCc1ccc(-c2nn(Cc3ccccc3)c3ccccc23)o1,outcome,[2],inactive
CC(=O)Oc1ccccc1C(=O)Nc1ncc([N+](=O)[O-])s1,Potency,[3],25.1 µM (active)
same,Potency,[4],31.6 µM (active)
same,Potency,[5],31.6 µM (active)
same,Potency,[6],25.1 µM (active)
same,Potency,[7],25.1 µM (active)
same,outcome,[8],inactive
same,outcome,[9],inactive
same,Potency,[10],inactive
CNNCc1ccc(C(=O)NC(C)C)cc1,Potency,[1],inactive
same,outcome,[2],inactive
Nc1ccc(S(=O)(=O)Nc2ccccn2)cc1,Potency,[1],inactive
same,outcome,[2],inactive
NC(N)=NC(N)=NCCc1ccccc1,Potency,[1],inactive
same,"activity change, negative = cytotoxicity",[3],-109% (active)
same,Potency,[6],inactive
same,Potency,[7],inactive
same,outcome,[2],inactive
same,outcome,[8],inactive
same,outcome,[9],inactive
same,Potency,[10],inactive
CCn1cc(C(=O)O)c(=O)c2cc(F)c(N3CCNCC3)cc21,Potency,[1],inactive
same,outcome,[2],inactive
N[C@@H](Cc1ccc(O)c(O)c1)C(=O)O,Potency,[1],inactive
same,outcome,[2],inactive
COc1ccc2c(c1)c(CC(=O)OCC(=O)O)c(C)n2C(=O)c1ccc(Cl)cc1,Potency,[1],inactive
same,outcome,[2],inactive
COc1cnc(NS(=O)(=O)c2ccc(N)cc2)nc1,Potency,[1],inactive
same,outcome,[2],inactive
CCn1cc(C(=O)O)c(=O)c2cc(F)c(N3CCNCC3)nc21,Potency,[1],inactive
same,outcome,[2],inactive
COc1cc2ncnc(Nc3cccc(Cl)c3)c2cc1OC,Potency,[1],inactive
same,outcome,[2],inactive
CC(C)(Sc1cc(C(C)(C)C)c(O)c(C(C)(C)C)c1)Sc1cc(C(C)(C)C)c(O)c(C(C)(C)C)c1,Potency,[1],inactive
same,outcome,[2],inactive
CCCOc1ccc(C(=O)OCCN(CC)CC)cc1N,Potency,[1],inactive
same,outcome,[2],inactive
COc1cc(NS(=O)(=O)c2ccc(N)cc2)nc(OC)n1,Potency,[1],inactive
same,outcome,[2],inactive
CC1=CC(=O)c2ccccc2C1=O,Potency,[1],inactive
same,outcome,[2],inactive
COC(=O)Nc1nc2ccc(Sc3ccccc3)cc2[nH]1,Potency,[1],inactive
same,outcome,[2],inactive
COC(=O)Nc1nc2ccc(C(=O)c3ccccc3)cc2[nH]1,Potency,[1],inactive
same,outcome,[2],inactive
